Active and inactive are the calls of the source.

The record followed here is PubChem BioAssay.

One assay addresses Albumin (Bos taurus) (UniProt P02769). In words: compounds binding labelled BSA control protein – biochemical, small-molecule microarray, Alexa647 label, 635/667 nm fluorescence, artefact control for SMM control protein annotation, profiling panel (AID 1118).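 Further: score merges 667 nm emission intensity and signal-to-noise per printed compound spot.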 Conditions: BSA-A647 binding, fluorescence 635 nm, higher = more signal.
Assay [1] in a line: probe aXIP binding to arrayed compounds – biochemical, NeuroSMM set, 635/667 nm fluorescence, primary screen (AID 1119).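 Further: probe is the protein aXip251-270 applied at 1 µg/mL to compound-printed slides; binding of probe to printed compounds measured as 667 nm fluorescence plus signal to noise.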 As to conditions: small-molecule microarray, higher = more signal, called active from +8 up or from −8 down.
Assay [2] can be described thus: probe aNOTCH3 binding on compound microarray – biochemical, small-molecule microarray, 635/667 nm fluorescence, primary screen (AID 1120).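 Further: probe is a biotin-tagged antibody raised against NOTCH3 rather than NOTCH3 protein; score merges spot fluorescence near 667 nm with spot signal to noise.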 As to conditions: higher = more signal.
Assay [3] in a line: probe aNOTCH2 binding on compound microarray – biochemical, small-molecule microarray, 635/667 nm fluorescence, primary screen (AID 1121).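 Further: score merges feature fluorescence read at 667 nm with its signal to noise.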 Conditions: higher = more signal.
Assay [4] deals with Carbonic anhydrase 2 (Homo sapiens) (UniProt P00918). Kind of assay: compounds binding carbonic anhydrase 2 – biochemical, small-molecule microarray, Alexa647-labelled CAII, profiling panel (AID 1122). Conditions: CAII-A647 binding fluorescence, higher = more signal.
Assay [5] is described as follows: COS7 lysate on small-molecule microarray, probe aHis, 635 nm (AID 1123).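 Further: z-score combines 667nm fluorescence intensity with signal-to-noise per printed compound spot.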 As to conditions: COS7 cell lysate, fluorescence, higher = more signal.
A short description of assay [6]: probe aLAP1 signal on lysate-treated microarray – cell lysate, small-molecule microarray, COS7 lysate, primary screen (AID 1124).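 Further: lysate comes from COS7 cells expressing LAP1 and is applied at 0.3 µg/mL; score merges spot fluorescence near 667 nm with signal-to-noise over triplicate slides.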 As to conditions: probe aLAP1, fluorescence, higher = more signal.
In a further assay the test system is Sam68 (KHDRBS1). Kind of assay: compounds binding KHDRBS1 protein – biochemical, small-molecule microarray, 635 nm fluorescence, primary screen (AID 1125).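 Further: score merges 667 nm channel intensity with signal to noise over triplicate slides.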 Conditions: higher = more signal.
In assay [7] the test system is Chordin-like protein 2 (CHRDL2). In words: compounds binding chordin-like 2 – biochemical, small-molecule microarray, 635 nm fluorescence, primary screen (AID 1126).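 Further: printed compound slides probed with Chrdl2 protein at 4 µg/mL for 1 h at 4 C; score merges 667 nm emission intensity with signal to noise over three replicate slides.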 As to conditions: fluorescence 635 nm, higher = more signal.
The target in assay [8] is Concanavalin-A (Canavalia ensiformis) (UniProt P02866). Kind of assay: compounds binding concanavalin A lectin – biochemical, small-molecule microarray, Alexa647 label, 635 nm, artefact control for SMM control protein annotation, primary screen (AID 1127).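 Further: z combines 667 nm emission intensity with signal-to-noise across three replicate slides.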 Conditions: ConA-A647 binding fluorescence, higher = more signal.
Chain of Concanavalin-A (Canavalia ensiformis) (P02866 whole entry, looked up): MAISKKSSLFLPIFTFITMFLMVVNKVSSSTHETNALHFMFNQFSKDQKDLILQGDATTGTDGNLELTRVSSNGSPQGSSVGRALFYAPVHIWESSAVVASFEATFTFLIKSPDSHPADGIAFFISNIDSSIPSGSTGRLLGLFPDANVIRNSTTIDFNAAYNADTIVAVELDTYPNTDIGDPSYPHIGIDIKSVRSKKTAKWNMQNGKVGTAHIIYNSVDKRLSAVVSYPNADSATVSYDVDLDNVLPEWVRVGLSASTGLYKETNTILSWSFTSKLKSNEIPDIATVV

Chain of Albumin (Bos taurus) (P02769 whole entry, looked up): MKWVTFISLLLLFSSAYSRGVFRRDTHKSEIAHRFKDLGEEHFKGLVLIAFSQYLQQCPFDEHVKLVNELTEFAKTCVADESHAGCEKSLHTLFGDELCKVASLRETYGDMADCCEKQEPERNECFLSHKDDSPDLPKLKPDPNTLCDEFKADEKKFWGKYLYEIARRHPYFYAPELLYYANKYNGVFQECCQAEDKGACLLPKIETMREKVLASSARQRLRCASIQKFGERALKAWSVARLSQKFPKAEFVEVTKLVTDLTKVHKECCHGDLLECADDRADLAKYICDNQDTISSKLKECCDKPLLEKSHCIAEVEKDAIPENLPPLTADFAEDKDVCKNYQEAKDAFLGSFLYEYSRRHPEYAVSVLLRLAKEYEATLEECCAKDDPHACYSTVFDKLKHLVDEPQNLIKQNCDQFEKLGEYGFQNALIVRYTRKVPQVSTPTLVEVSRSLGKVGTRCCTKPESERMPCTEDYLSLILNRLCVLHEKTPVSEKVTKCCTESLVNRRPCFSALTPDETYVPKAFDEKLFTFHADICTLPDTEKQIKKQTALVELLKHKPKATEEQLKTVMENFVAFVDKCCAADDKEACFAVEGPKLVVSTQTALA

For `COCCOC(=O)N1C(=O)[C@@]2(c3cc(C#CCCO)ccc31)[C@H](c1ccccc1OCCO)N1[C@H](c3ccccc3)[C@H](c3ccccc3)OC(=O)[C@H]1[C@@H]2C(=O)N1CCCCCCC1`, the composite z-score with Albumin (Bos taurus) came out at 0.86; in assay [2], 1.39; in assay [3] it was 0.333; in assay [4], 0.761; in assay [5] it was 3.2; in assay [6] it was 0.796. Besides, the composite z-score was 1.29 in the assay on Sam68 (KHDRBS1), 1.05 in assay [7] and 1.11 in [8]. The composite Z-score in [1] was 0.358 (inactive).

Consider `[N-]=[N+]=NCc1ccccc1[C@H]1OC(c2ccc(OCCCO)cc2)=N[C@@]1(CCS(=O)(=O)c1ccccc1)C(=O)NCc1ccccc1`, for which the composite z-score with Albumin (Bos taurus) was found to be 0.852; in assay [2], 0.281; in [3], 0.0323; in assay [4], 0.435; in [5] it was 1.6; in [6], 0.0714. The composite z-score with Sam68 (KHDRBS1) was 1.24; in assay [7], 0.187; in [8], 1.13. Besides, in assay [1], the composite Z-score is 0.421 (inactive).

Take `O=C1NC(=O)C2C1C=CC(C(O)c1ccccn1)N2Nc1ccc(Cl)cc1Cl` (stereo not given): the composite z-score came out at 1.02 with Albumin (Bos taurus); 0.0773 in assay [2]; 0.0554 in [3]; 0.815 in assay [4]; 3.23 in [5]; 0.048 in assay [6]. Moreover, the results for the composite z-score (with Sam68 (KHDRBS1); in [7]; in [8]) were 0.25, -0.44 and 0.786, respectively. Moreover, the composite Z-score in assay [1] was 0.222 (inactive).

As for `CC(C)C[C@@H]1NC(=O)[C@@]23C(=O)N[C@@H](Cc4ccccc4)C2[C@H](C)[C@@]2(C)O[C@H]2C3/C=C/C/C=C\CNC(=O)[C@@H](C)NC1=O` (stereo not given in full), the composite z-score with Albumin (Bos taurus) is 0.663; in assay [2] it was -0.251; in assay [3], -0.196; in assay [4], 0.449; in [5], -0.128; in assay [6], -0.217. Further, the composite z-score with Sam68 (KHDRBS1) is -0.604; in assay [7] it was 0.643; in [8], 0.075. Further, in assay [1], the composite Z-score is -0.106 (inactive).

`CC(C)(C)OC(=O)CC[C@]12N=C(c3ccc(OCCCO)cc3)O[C@H]1c1ccccc1N(Cc1ccccc1)C2=O`: the composite z-score was 0.0468 with Albumin (Bos taurus); 0.0525 in [2]; -0.0456 in [3]; 0.557 in [4]; 2.39 in [5]; 0.504 in [6]. In addition, the figures for the composite z-score (with Sam68 (KHDRBS1); in [7]; in assay [8]) were 1.3, 0.581 and 0.995, respectively. Moreover, in assay [1], the composite Z-score was 2.86 (inactive).

As to `CS(=O)(=O)CCOC(=O)C1=CC(CCCO)=CC(C2CC2)N(Cc2cccc(OC(F)(F)F)c2)C=C1C(=O)OCCS(C)(=O)=O` (stereo not given), the composite z-score with Albumin (Bos taurus) was 0.42; in assay [2] it was 0.0311; in assay [3] it was -0.133; in assay [4], 0.751; in assay [5], 1.16; in [6], -0.0318. Besides, the composite z-score in the assay with Sam68 (KHDRBS1) is 1.33; in [7] it was -0.316; in assay [8], 0.244. For the same compound, the composite Z-score in assay [1] was 3.23 (inactive).

On to `COCCOC(=O)N1C(=O)[C@@]2(c3cc(C#CCNC(N)=O)ccc31)[C@H](c1ccc(O)cc1)N1[C@H](c3ccccc3)[C@H](c3ccccc3)OC(=O)[C@H]1[C@@H]2C(=O)N1CCN(c2ncccn2)CC1`, for which the composite z-score with Albumin (Bos taurus) was 0.678; in assay [2] it was 0.344; in assay [3], -0.175; in assay [4], 0.506; in assay [5], 2.41; in assay [6] it was 0.566. In addition, the composite z-score in the assay on Sam68 (KHDRBS1) was determined as 1.27; in assay [7] it was 0.279; in assay [8] it was 1.1. Further, the composite Z-score in [1] was 0.529 (inactive).

`[N-]=[N+]=NCc1ccccc1C[C@@]1(C(=O)N2CCCCC2)N=C(c2ccc(OCCCO)cc2)O[C@@H]1c1ccccc1CN=[N+]=[N-]`: the composite z-score with Albumin (Bos taurus) was 0.36; in [2], 0.0435; in [3] it was 0.0515; in assay [4], 0.711; in [5], 1.81; in assay [6], 1.06. The composite z-score was 1.08 with Sam68 (KHDRBS1), -1.07 in assay [7] and 1.09 in assay [8]. For the same compound, in assay [1], the composite Z-score was 0.569 (inactive).

For `C=CCNC(=O)[C@@H]1[C@H]2C(=O)O[C@H](c3ccccc3)[C@H](c3ccccc3)N2[C@H](c2ccc(O)cc2)[C@@]12C(=O)N(C(=O)OCCOC)c1ccc(C#CCCO)cc12`, the composite z-score in the assay with Albumin (Bos taurus) was -0.906; in assay [2], 0.364; in assay [3] it was -0.0191; in [4], 0.561; in assay [5], 1.88; in [6] it was 0.459. Moreover, the composite z-score in the assay with Sam68 (KHDRBS1) came out at 1.29; in assay [7], 0.467; in assay [8], 1.17. The composite Z-score in assay [1] is 0.232 (inactive).

As to `COC(=O)C(CC#Cc1ccc2c(c1)[C@]1(C(=O)N2)[C@H](c2ccc(OCCO)cc2)N2[C@H](c3ccccc3)[C@H](c3ccccc3)OC(=O)[C@H]2[C@@H]1C(=O)N1CCN(c2ncccn2)CC1)C(=O)OC`, the composite z-score with Albumin (Bos taurus) was determined as 0.621; in assay [2], 0.176; in assay [3], 0.0296; in assay [4], 0.62; in [5] it was 1.71; in assay [6] it was 0.832. The figures for the composite z-score (with Sam68 (KHDRBS1); in assay [7]; in assay [8]) were 1.3, 0.441 and 1.16, respectively. The composite Z-score in assay [1] was 0.434 (inactive).

`[N-]=[N+]=NCc1ccccc1[C@@H]1OC(c2ccc(OCCCO)cc2)=N[C@]1(Cc1ccccc1N=[N+]=[N-])C(=O)N1CCCCC1`: the composite z-score with Albumin (Bos taurus) is 0.354; in [2] it was -0.137; in assay [3], -0.116; in [4] it was 0.56; in [5], 2.57; in assay [6], 0.0904. Moreover, the composite z-score in the assay with Sam68 (KHDRBS1) is 1.22; in assay [7], -0.39; in [8], 1.14. Further, in assay [1], the composite Z-score is 0.038 (inactive).

Regarding `CC(C)[Si]1(C(C)C)OCc2cc(-c3ccc(-c4ccc(Cl)c(Cl)c4)o3)nc(CCc3ccccc3)c21`, the composite z-score is -0.176 with Albumin (Bos taurus); -0.0362 in assay [2]; -0.171 in [3]; 0.384 in assay [4]; 0.587 in assay [5]; 0.112 in assay [6]. Further, the composite z-score with Sam68 (KHDRBS1) was -0.0975; in [7], 0.0164; in [8] it was -0.843. The composite Z-score in assay [1] was 0.182 (inactive).
